# Measurements: PubChem BioAssay (NCI)
# Compounds without any hit were thinned out: in the full panel of roughly 79,000, 15% have a hit. Values without a mark were called inactive. Calls of active or inactive are those of the source. Cut-off read from the data, not from the text of the source: active = growth inhibition above about 70%; inactive = the rest.
# Test: NCI Yeast Anticancer Drug Screen. Data for the bub3 strain (AID 167)
# Details: S. cerevisiae bub3 mutant strain, at 50.0 µM, hits give high values
# How it was run: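 Steps: expose the mutant yeast strain to compound; grow alongside vehicle-treated cultures; measure growth; express inhibition against the vehicle cultures.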
row,SMILES,growth inhibition
1,O=Nc1c(O)ccc2ccccc12.[Fe].[Na+],97.6% (active)
2,CC(C)Cc1ncc(CC(C)C)n(O)c1=O,89.5% (active)
3,COc1ccc2c(c1)CCc1c-2ccc(C)c1CCC(=O)O,60.2%
4,COc1ccc(/C=C(\C#N)c2ccccc2)cc1OC,84.4% (active)
5,CCC(=O)OCC(=O)c1ccc(-c2ccccc2)cc1,57.1%
6,C=C1CC(c2ccc(OCCCN3C(=O)c4ccccc4C3=O)c(OC)c2)OC1=O (stereo not given),92% (active)
7,N[C@H](C(=O)O)[C@@H]1CC(Cl)=NO1,88.5% (active)
8,Cc1ccc2c(c1)[n+]([O-])c(N)c(C#N)[n+]2[O-],29.4%
9,Cc1cc(O)c2c(c1)C(=O)c1c(c(O)cc(O)c1-c1c(O)cc(O)c3c1C(=O)c1cc(C)cc(O)c1C3=O)C2=O,63.7%
10,CC(=O)c1csc2c1C(=O)c1scc(C(C)=O)c1C2=O,90.3% (active)
11,CCC(CCCN(CC)CCc1ccccc1)OC(=O)c1cc(OC)c(OC)c(OC)c1 (stereo not given),4%
12,COC(CCC[N+](C)(C)C)CC[N+](C)(C)C (stereo not given),97.1% (active)
13,CCC(=O)c1ccc2ccc3ccccc3c2c1,68.8%
14,CN(C)c1nc(N(C)C)oc(=[N+](C)C)n1,-7.45%
15,COc1ccc(Cc2ccc(N)cc2)cc1,91.1% (active)
16,CN(C)CC(CN(C)C)C(=O)c1ccc(Oc2ccccc2)cc1,99.5% (active)
17,C1C2OC2C2C1C1CC2C2OC12 (stereo not given),-12.9%
18,Nc1ccc2c(c1)[nH]c(=O)c1cccc(Cl)c12,32.5%
19,COc1cccc(C2c3cc4c(cc3OC(Nc3ccccc3)C2C)OCO4)c1O (stereo not given),53.1%
20,Cc1cc(SC#N)cc(C)c1O,78.9% (active)

row,SMILES,growth inhibition
1,CCN(CC)CCCNc1ncc(C)c2c1c1ccc3c(O)cccc3c1n2C,-9.95%
2,O=C1c2ccccc2C(O)(C#Cc2ccccc2)c2cnccc21 (stereo not given),98.2% (active)
3,CC(=O)Nc1nnc(C)s1,-19.3%
4,CC1CN(CC(O)c2ccc(Br)cc2)CC(C)O1 (stereo not given),54.6%
5,O=C(C=P(c1ccccc1)(c1ccccc1)c1ccccc1)CC(=S)CC(=O)C=P(c1ccccc1)(c1ccccc1)c1ccccc1,95.9% (active)
6,CN(C)CCC(/C=C/c1ccccc1)=N\Nc1ccc(Cl)cc1Cl,98.8% (active)
7,Oc1c(Cl)cc(Br)cc1Cl,89.3% (active)
8,Cc1ccc2c(ccc(CC(=S)[S-])[n+]2C)c1,61.5%
9,Cc1ccc2c(c1)C(=O)N(CC[P+](c1ccccc1)(c1ccccc1)c1ccccc1)C2=O,66.7%
10,Nc1ncnc2c1c(-c1ccccc1)cn2-c1ccc(Cl)cc1,-17.4%
11,Nc1nnc(-c2cc([N+](=O)[O-])cc([N+](=O)[O-])c2)o1,-19.2%
12,COc1cc2c(cc1OC)C(Cl)C(c1ccc(F)cc1)=C2Cl (stereo not given),45.2%
13,COc1ccc(C2Oc3c(cccc3OC)C=C2[N+](=O)[O-])cc1 (stereo not given),45.2%
14,O=C(O)c1cc2cc3ccccc3cc2cc1O,51.2%
15,Oc1ccc2ccc3ccccc3c2c1,99.5% (active)
16,COC(=O)c1ccc(OC)cc1,69.1%
17,Clc1ccc2c(NCCCCCCNc3ccnc4cc(Cl)ccc34)ccnc2c1,81.1% (active)
18,COc1ccc(C2C3=C(CCC(CN(C)C)C3=O)OC3=C2C(=O)C(CN(C)C)CC3)cc1 (stereo not given),-3.5%
19,CC(C)CC(NC(=O)COc1c(Cl)cc(Cl)c(Cl)c1Cl)C(=O)O (stereo not given),1%
20,Cc1nc2c(=O)[nH]c3ccc(Cl)cc3c2o1,60.2%

# Test: NCI Yeast Anticancer Drug Screen. Data for the mlh1 rad18 strain (AID 175)
# Details: S. cerevisiae mlh1 rad18 strain growth inhibition; at 5.0 µM (retest, dose inferred, filed as 0.5); hits give high values
# How it was run: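 Genetically defined yeast (DNA repair-deficient) exposed to compounds; growth inhibition determined relative to vehicle.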
row,SMILES,growth inhibition
1,O=Nc1c(O)ccc2ccccc12.[Fe].[Na+],4%
2,CC(C)Cc1ncc(CC(C)C)n(O)c1=O,61%
3,COc1ccc2c(c1)CCc1c-2ccc(C)c1CCC(=O)O,22%
4,COc1ccc(/C=C(\C#N)c2ccccc2)cc1OC,-6%
5,CCC(=O)OCC(=O)c1ccc(-c2ccccc2)cc1,-8%
6,C=C1CC(c2ccc(OCCCN3C(=O)c4ccccc4C3=O)c(OC)c2)OC1=O (stereo not given),10%
7,N[C@H](C(=O)O)[C@@H]1CC(Cl)=NO1,86% (active)
8,Cc1ccc2c(c1)[n+]([O-])c(N)c(C#N)[n+]2[O-],-48%
9,Cc1cc(O)c2c(c1)C(=O)c1c(c(O)cc(O)c1-c1c(O)cc(O)c3c1C(=O)c1cc(C)cc(O)c1C3=O)C2=O,-8%
10,CC(=O)c1csc2c1C(=O)c1scc(C(C)=O)c1C2=O,32%
11,CCC(CCCN(CC)CCc1ccccc1)OC(=O)c1cc(OC)c(OC)c(OC)c1 (stereo not given),5%
12,COC(CCC[N+](C)(C)C)CC[N+](C)(C)C (stereo not given),8%
13,CCC(=O)c1ccc2ccc3ccccc3c2c1,5%
14,CN(C)c1nc(N(C)C)oc(=[N+](C)C)n1,1%
15,COc1ccc(Cc2ccc(N)cc2)cc1,-132%
16,CN(C)CC(CN(C)C)C(=O)c1ccc(Oc2ccccc2)cc1,90% (active)
17,C1C2OC2C2C1C1CC2C2OC12 (stereo not given),1%
18,Nc1ccc2c(c1)[nH]c(=O)c1cccc(Cl)c12,-40%
19,COc1cccc(C2c3cc4c(cc3OC(Nc3ccccc3)C2C)OCO4)c1O (stereo not given),0%
20,Cc1cc(SC#N)cc(C)c1O,-5%

row,SMILES,growth inhibition
1,CCN(CC)CCCNc1ncc(C)c2c1c1ccc3c(O)cccc3c1n2C,17%
2,O=C1c2ccccc2C(O)(C#Cc2ccccc2)c2cnccc21 (stereo not given),-5%
3,CC(=O)Nc1nnc(C)s1,1%
4,CC1CN(CC(O)c2ccc(Br)cc2)CC(C)O1 (stereo not given),29%
5,O=C(C=P(c1ccccc1)(c1ccccc1)c1ccccc1)CC(=S)CC(=O)C=P(c1ccccc1)(c1ccccc1)c1ccccc1,8%
6,CN(C)CCC(/C=C/c1ccccc1)=N\Nc1ccc(Cl)cc1Cl,78% (active)
7,Oc1c(Cl)cc(Br)cc1Cl,12%
8,Cc1ccc2c(ccc(CC(=S)[S-])[n+]2C)c1,4%
9,Cc1ccc2c(c1)C(=O)N(CC[P+](c1ccccc1)(c1ccccc1)c1ccccc1)C2=O,71% (active)
10,Nc1ncnc2c1c(-c1ccccc1)cn2-c1ccc(Cl)cc1,5%
11,Nc1nnc(-c2cc([N+](=O)[O-])cc([N+](=O)[O-])c2)o1,-21%
12,COc1cc2c(cc1OC)C(Cl)C(c1ccc(F)cc1)=C2Cl (stereo not given),0%
13,COc1ccc(C2Oc3c(cccc3OC)C=C2[N+](=O)[O-])cc1 (stereo not given),33%
14,O=C(O)c1cc2cc3ccccc3cc2cc1O,-1%
15,Oc1ccc2ccc3ccccc3c2c1,2%
16,COC(=O)c1ccc(OC)cc1,3%
17,Clc1ccc2c(NCCCCCCNc3ccnc4cc(Cl)ccc34)ccnc2c1,12%
18,COc1ccc(C2C3=C(CCC(CN(C)C)C3=O)OC3=C2C(=O)C(CN(C)C)CC3)cc1 (stereo not given),-13%
19,CC(C)CC(NC(=O)COc1c(Cl)cc(Cl)c(Cl)c1Cl)C(=O)O (stereo not given),-2%
20,Cc1nc2c(=O)[nH]c3ccc(Cl)cc3c2o1,8%
